Consider eight compounds from PubChem BioAssay (NCATS).

A number with no mark means an inactive call. Results filed as inconclusive are left out. The source made the active and inactive calls. Unless noted, calls come from the whole dose curve; as a rule, active = well fitted curve in either direction with a large enough effect (not every such curve was filed as active); inconclusive = small, poorly fitted or top-dose-only effect, or another doubt; inactive = flat fitted curve, though single readings scatter.

Assay [1] deals with Lysosomal acid glucosylceramidase (Homo sapiens) (UniProt P04062). Kind of assay: Glucocerebrosidase-p2 (AID 348; in the data active = potency below about 10 µM; note: potency is the fitted concentration of half-maximal effect). The conditions noted are these: purified GBA, blue fluorogenic substrate, 40 min. The essentials: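 Normal human glucocerebrosidase (0.2 nM) with blue fluorogenic substrate (80 uM final) in citrate/phosphate pH 5.9 with 10mM sodium taurocholate, 0.01% tween-20; 40 min RT, NaOH/glycine stop; fluorescence Ex 365/Em 440; AC50 from a titration from 0.6 nM upwards.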

Assay [2] can be described thus: AP1 Signaling Pathway (AID 357).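 Note: ME-180 reporter cells stimulated with EGF at its EC50 level; % is set by controls: 0 for no effect and ±100 for the full control effect.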 The conditions noted are these: ME-180 AP-1-bla reporter, EGF-induced, beta-lactamase ratio, 5 h; at 7.69 µM (top of the series) unless noted. The essentials:
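A ratiometric CCF4 readout (405 nm excitation; 460 and 530 nm emission) quantified AP-1-driven beta-lactamase in ME-180 cells after 5 h with compound and EC50 EGF; AC50 values were derived for activators and inhibitors.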

Assay [3] can be described thus: NFAT Signaling Pathway (AID 444).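 Note: carbachol stimulus at about its EC50 of 1 µM final; % is set by controls: 0 for no effect and ±100 for the full control effect.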 The following applies: Jurkat NFAT-bla M1, carbachol, beta-lactamase ratio, 5 h; at 7.69 µM (top of the series) unless noted. The essentials:
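Jurkat cells carrying an NFAT-driven β-lactamase reporter and co-transfected muscarinic M1 receptor were treated with compound plus carbachol (1 uM final, an EC50 level) for 5 h at 37 °C. CCF4 loading followed for 1 h at RT; 460/530 nm ratio gave %activity.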

Assay [4] in a line: Stat Signaling Pathway (AID 446).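 Note: ME-180 cervical cancer cells given 40 pM IL-6 alongside compound; SIE-controlled beta-lactamase reporter measured as 460/530 nm FRET emission ratio; % is set by controls: 0 for no effect and ±100 for the full control effect.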 The following applies: ME-180 SIE beta-lactamase reporter, IL-6 stimulated, 5 h; at 7.69 µM (top of the series) unless noted. The essentials: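 Normalization used AC90 stimulation (300 pM IL-6) and AC90 inhibition (125 nM pan-JAK inhibitor at 40 pM IL-6). The underlying signal is SIE-driven beta-lactamase in ME-180 cells after 5 h IL-6 exposure with compound.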

The target of assay [5] is Glucocorticoid receptor (Homo sapiens) (UniProt P04150). Description: GR-GFP Redistribution (AID 450;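 active = compounds whose dose series gives a full or clear partial fitted curve of increased nuclear translocation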; note: potency is the fitted concentration of half-maximal effect). The following applies: U2OS GR-GFP nuclear translocation, laser cytometry, 2 h.
The target is the same in assay [6]. Description: GR-EFC Redistribution (AID 451; calls by dose curve; note: potency is the fitted concentration of half-maximal effect). The following applies: CHO-K1 GR-EFC translocation, beta-gal luminescence, 2 h. The essentials: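 CHO-K1 cells stably expressing nuclear-localized β-gal enzyme acceptor and GR fused C-terminally to the enzyme donor fragment; ligand-driven nuclear translocation restores β-gal by complementation. Compounds titrated up to 46 uM final, 2 h at 37 °C; luminescence read.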

Assay [7] addresses Mitogen-activated protein kinase 10 (Mus musculus) (UniProt Q61831). Description: JNK3 AlphaScreen Assay (AID 530).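 Note: kinase came from lysate of stimulated human HepG2 cells; % is set by controls: 0 for no effect and ±100 for the full control effect.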 The conditions noted are these: JNK3 lysate, c-Jun phosphorylation; series mostly up to 11.4 µM. The essentials: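 Biotinylated GST-cJun(1-79) served as substrate for JNK3 in HepG2 lysates stimulated with IL-1beta and TNF-alpha. ATP was 10 uM final, pH 7.6. Ser73 phosphorylation was quantified by AlphaScreen (680 nm excitation).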
A general note: In Alpha technology, singlet oxygen from a donor bead excites a nearby acceptor bead.

The target of assay [8] is 3',5'-cyclic-AMP phosphodiesterase 4B (Homo sapiens) (UniProt Q07343). Description: qHTS Assay for Inhibitors of PDE-IV (AID 607; active = well fitted activation curve with a large enough effect in the main read-out, with a control signal flat, not every such curve was filed as active; note: % of control where 0% means no effect). The following applies: HEK293 ACTOne CNG channel cells, membrane potential fluorescence; series mostly up to 22.9 µM. The essentials:
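HEK293 ACTOne cells with CNG channel (1000/well), endogenous PDE4; membrane potential dye, compounds up to 22.9 uM final. Fluorescence Ex 535/Em 590; RO 20-1724 (100 uM final) as reference.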

Assay [9] concerns the target Cytochrome P450 1A2 (Homo sapiens) (UniProt P05177). Kind of assay: p450-cyp1a2 (AID 410; calls by dose curve; note: potency is the fitted concentration of half-maximal effect). The conditions noted are these: recombinant CYP1A2, luciferin-ME demethylation, luminescence; series mostly up to 11.4 µM. The essentials: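 20nM CYP1A2, 100uM Luciferin-ME (=Km), 100mM KPO4; cpd 10 min RT; +NADPH regen, 60 min RT; stop/detect 20 min; luminescence. Normalized to furafylline 57 uM = full inhibition.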

In assay [10] the target is Cytochrome P450 3A4 (Homo sapiens) (UniProt P08684). Kind of assay: qHTS Assay for Activators of Cytochrome P450 3A4 (AID 885; active = well fitted curve in the direction sought with a large enough effect; an effect the other way counts as inactive or inconclusive; note: nearly all actives have a fitted effect of over 65% in size). The conditions noted are these: recombinant CYP3A4, Luciferin-PPXE luminescence, 60 min; series mostly up to 11.4 µM. The essentials:
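Human CYP3A4 dealkylates Luciferin-PPXE to luciferin, which luciferase detection converts to light. Substrate was at its KM (25uM), buffer 200mM KPO4, reaction 60 min at RT.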
On the technique in general: qHTS replaces the single test concentration by a dilution series.

Assay [11] in a line: qHTS Assay for Identification of Small Molecule Agonists for Hypoxia Response Element Signaling Pathway (AID 914; active = well fitted activation curve with a large enough effect in the signal ratio, with a control signal flat, not every such curve was filed as active; the % refers to the signal ratio; note: potency is the fitted concentration of half-maximal effect). The conditions noted are these: ME-180 (cervical carcinoma) HRE-bla reporter, beta-lactamase ratio, CoCl2, 17 h; activation: hits give high values. The essentials:
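HRE-bla ME-180 cells, overnight plating in Opti-MEM with 0.5% dialyzed FBS; cpd titration + EC50 CoCl2, 17 h, 37 degrees Celsius; CCF4 2.5 h RT; 460/530 nm ratio; AC50.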

In assay [12] the target is ATP-dependent 6-phosphofructokinase (Trypanosoma brucei brucei) (UniProt O15648). Kind of assay: qHTS Assay to Find Inhibitors of T. brucei phosphofructokinase: hit validation (AID 492961; active = well fitted curve in the direction sought with a large enough effect; an effect the other way counts as inactive or inconclusive). The conditions noted are these: T. brucei PFK, ADP-Glo luminescence; series mostly up to 51.4 µM. The essentials: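 Percent activity derived from corrected luminescence, normalized between 0x and 1x enzyme controls, then fitted to concentration-response curves. Conditions: 1.25 nM PFK, 0.1 mM ATP, 0.5 mM F6P, 45 min RT.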

Assay [13] in a line: qHTS profiling for inhibitors of Plasmodium falciparum proliferation (AID 504749; active = well fitted curve in the direction sought with a large enough effect; an effect the other way counts as inactive or inconclusive;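 note: 0% = DMSO vehicle and full inhibition = artemisinin control; nearly all actives have a fitted effect of over 60% in size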). The following applies: P. falciparum in erythrocytes, SYBR Green DNA, 72 h, at 28.7 µM (top of the series). The essentials: (§1)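 Fluorescence of SYBR Green-bound parasite DNA, read at 485/535 nm, served as the growth measure. Infected erythrocytes were cultured with compound 72 h; artemisinin (0.29 uM) and DMSO wells defined the normalization range.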

Assay [14] deals with AS120. The assay is described as above. The following applies: P. falciparum in erythrocytes, SYBR Green DNA, 72 h; series mostly up to 28.7 µM. The essentials:
as §1

In assay [15] the test system is ATS189. Described as above. The conditions noted are these: P. falciparum in erythrocytes, SYBR Green DNA, 72 h; series mostly up to 28.7 µM. The essentials:
as §1

The subject of assay [16] is W2. The description is as above. The following applies: P. falciparum in erythrocytes, SYBR Green DNA, 72 h; series mostly up to 28.7 µM. The essentials:
as §1

Sequence of Lysosomal acid glucosylceramidase (Homo sapiens) (P04062 whole entry, looked up): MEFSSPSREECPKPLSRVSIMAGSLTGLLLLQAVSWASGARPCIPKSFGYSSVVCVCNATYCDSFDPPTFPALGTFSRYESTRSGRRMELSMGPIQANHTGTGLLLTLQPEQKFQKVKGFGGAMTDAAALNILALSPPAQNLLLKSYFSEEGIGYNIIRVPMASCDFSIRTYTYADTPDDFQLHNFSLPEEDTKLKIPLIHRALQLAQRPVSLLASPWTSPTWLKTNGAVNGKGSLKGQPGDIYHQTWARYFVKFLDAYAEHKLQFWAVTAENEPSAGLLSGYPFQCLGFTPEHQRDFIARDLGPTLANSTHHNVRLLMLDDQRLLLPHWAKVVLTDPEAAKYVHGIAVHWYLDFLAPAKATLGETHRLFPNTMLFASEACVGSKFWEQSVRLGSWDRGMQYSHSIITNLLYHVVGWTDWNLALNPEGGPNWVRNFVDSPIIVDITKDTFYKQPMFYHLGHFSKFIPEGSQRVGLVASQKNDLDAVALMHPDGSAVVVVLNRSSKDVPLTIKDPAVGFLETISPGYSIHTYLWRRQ
Sequence of 3',5'-cyclic-AMP phosphodiesterase 4B (Homo sapiens) (Q07343 whole entry, looked up): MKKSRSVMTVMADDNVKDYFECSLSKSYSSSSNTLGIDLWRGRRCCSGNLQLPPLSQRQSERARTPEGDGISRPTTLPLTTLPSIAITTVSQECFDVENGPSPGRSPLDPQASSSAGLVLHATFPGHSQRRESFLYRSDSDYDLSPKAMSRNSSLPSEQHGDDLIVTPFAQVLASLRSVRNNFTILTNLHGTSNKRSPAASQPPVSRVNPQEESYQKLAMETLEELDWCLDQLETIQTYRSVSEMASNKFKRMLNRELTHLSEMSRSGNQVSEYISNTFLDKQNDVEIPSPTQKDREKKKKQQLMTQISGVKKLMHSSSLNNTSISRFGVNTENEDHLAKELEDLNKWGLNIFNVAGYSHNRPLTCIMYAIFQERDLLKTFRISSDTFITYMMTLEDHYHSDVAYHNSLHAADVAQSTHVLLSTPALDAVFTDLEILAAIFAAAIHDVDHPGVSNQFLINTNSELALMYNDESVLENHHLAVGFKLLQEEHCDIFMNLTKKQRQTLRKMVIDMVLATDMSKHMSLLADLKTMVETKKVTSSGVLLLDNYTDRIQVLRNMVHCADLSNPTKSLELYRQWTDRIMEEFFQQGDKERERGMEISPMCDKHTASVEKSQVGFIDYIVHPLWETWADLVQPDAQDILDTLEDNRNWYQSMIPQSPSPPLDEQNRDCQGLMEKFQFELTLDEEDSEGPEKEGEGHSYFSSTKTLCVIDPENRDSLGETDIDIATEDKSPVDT
Sequence of Glucocorticoid receptor (Homo sapiens) (P04150 whole entry, looked up, the tested form may be a part): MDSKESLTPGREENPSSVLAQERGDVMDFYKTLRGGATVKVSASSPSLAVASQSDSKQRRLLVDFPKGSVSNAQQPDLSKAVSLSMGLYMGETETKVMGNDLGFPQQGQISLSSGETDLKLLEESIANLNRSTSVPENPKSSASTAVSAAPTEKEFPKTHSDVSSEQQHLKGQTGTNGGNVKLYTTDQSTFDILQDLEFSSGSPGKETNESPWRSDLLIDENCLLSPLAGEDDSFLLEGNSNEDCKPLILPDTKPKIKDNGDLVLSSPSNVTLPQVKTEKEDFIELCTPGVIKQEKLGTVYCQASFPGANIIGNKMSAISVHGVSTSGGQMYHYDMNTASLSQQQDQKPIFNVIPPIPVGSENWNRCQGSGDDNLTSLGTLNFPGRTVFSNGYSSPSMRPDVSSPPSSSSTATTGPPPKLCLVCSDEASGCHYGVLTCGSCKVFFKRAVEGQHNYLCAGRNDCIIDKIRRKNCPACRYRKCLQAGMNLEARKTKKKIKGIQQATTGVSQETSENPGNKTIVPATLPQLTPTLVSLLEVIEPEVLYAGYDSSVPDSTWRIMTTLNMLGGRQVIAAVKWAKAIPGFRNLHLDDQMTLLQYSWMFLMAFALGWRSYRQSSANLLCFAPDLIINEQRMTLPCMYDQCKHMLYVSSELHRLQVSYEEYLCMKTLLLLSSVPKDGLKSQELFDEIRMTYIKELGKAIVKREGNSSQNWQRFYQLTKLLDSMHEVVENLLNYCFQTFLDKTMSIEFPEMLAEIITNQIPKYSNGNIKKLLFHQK
Sequence of Cytochrome P450 1A2 (Homo sapiens) (P05177 whole entry, looked up): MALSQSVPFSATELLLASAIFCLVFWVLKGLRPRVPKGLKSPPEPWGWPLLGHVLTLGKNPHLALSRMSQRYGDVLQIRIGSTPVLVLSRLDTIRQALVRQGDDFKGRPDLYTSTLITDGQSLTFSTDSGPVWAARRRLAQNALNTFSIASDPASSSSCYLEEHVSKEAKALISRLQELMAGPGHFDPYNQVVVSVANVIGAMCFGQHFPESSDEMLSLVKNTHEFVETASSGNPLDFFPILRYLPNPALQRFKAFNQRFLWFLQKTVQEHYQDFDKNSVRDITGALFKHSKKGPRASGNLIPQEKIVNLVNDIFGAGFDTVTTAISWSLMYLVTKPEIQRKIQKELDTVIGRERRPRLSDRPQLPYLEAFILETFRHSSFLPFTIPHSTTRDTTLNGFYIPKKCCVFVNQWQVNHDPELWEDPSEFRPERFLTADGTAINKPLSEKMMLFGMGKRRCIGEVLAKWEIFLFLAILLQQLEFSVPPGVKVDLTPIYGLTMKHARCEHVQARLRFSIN
Sequence of Cytochrome P450 3A4 (Homo sapiens) (P08684 whole entry, looked up): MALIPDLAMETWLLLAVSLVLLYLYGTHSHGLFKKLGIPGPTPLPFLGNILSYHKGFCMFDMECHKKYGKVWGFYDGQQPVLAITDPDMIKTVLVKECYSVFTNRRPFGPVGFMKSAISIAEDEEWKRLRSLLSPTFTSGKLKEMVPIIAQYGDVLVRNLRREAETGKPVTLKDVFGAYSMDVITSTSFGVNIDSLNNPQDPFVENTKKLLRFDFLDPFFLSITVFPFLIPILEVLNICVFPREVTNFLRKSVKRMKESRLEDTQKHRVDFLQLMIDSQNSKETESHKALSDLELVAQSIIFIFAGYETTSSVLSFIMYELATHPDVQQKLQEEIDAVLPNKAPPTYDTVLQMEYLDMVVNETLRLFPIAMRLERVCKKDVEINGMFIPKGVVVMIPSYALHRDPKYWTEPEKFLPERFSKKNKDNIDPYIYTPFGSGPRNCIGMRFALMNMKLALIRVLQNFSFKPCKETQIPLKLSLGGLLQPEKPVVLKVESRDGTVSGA
Sequence of ATP-dependent 6-phosphofructokinase (Trypanosoma brucei brucei) (O15648 whole entry, looked up): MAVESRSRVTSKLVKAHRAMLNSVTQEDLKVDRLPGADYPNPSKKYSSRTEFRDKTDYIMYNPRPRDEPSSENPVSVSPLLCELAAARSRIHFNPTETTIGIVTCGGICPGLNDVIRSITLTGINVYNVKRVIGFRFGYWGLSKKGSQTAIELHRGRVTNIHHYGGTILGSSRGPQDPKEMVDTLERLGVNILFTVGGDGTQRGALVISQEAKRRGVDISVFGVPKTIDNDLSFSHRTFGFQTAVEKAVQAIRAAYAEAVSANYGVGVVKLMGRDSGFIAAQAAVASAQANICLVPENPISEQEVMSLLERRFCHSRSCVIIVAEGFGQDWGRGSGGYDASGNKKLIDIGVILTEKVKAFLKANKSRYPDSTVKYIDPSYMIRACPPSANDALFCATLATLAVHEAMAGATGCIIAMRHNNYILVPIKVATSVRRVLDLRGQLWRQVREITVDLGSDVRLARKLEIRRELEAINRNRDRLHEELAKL

Take `CN(C)CCSS(=O)(=O)O`: the Potency in assay [1] was above 11.4 µM; in [5], above 46 µM; in [6], above 9.22 µM. In addition, the activity change, negative = inhibition in assay [2] is 6.2%; in [3], 5.08%. The activity, negative = inhibition in assay [4] was -1.46%. Also, the Potency entry in [7] and in assay [8] was “inactive” each time.

Turning to `CN1CCN(c2ncc3nc(-c4cccs4)c(=O)n(C[C@H]4CCCO4)c3n2)CC1`, the Potency in assay [1] is above 11.4 µM; in assay [9], 12.6 µM (active); in assay [5], above 9.22 µM; in assay [6], above 46 µM; in assay [11], 3.16 µM (active). In addition, in assay [2], the activity change, negative = inhibition was 19.1%. Besides, the Potency result in assay [7] and in assay [10] was “inactive” each time.

As to `NNC(=O)c1ccc(OCc2nc3ccccc3[nH]2)cc1`, the Potency in assay [1] is above 11.4 µM; in [5], above 46 µM; in [6] it was above 9.22 µM. Further, the activity change, negative = inhibition is -12.3% in assay [2] and 13.6% in [3]. The activity, negative = inhibition in [4] is -6.78%. Also, the Potency result in assay [7] and in [8] was “inactive” each time.

Consider `CC1(C)S[C@@H]2[C@H](NC(=O)C3(N)CCCCC3)C(=O)N2[C@@H]1C(=O)O`, for which the Potency in assay [1] is above 11.4 µM; in [5] it was above 46 µM; in assay [6], above 9.22 µM. Moreover, the results for the activity change, negative = inhibition in assay [2] and in assay [3] were -5.88% and 9.48%, respectively. Moreover, in [4], the activity, negative = inhibition was 0.508%. Further, the Potency entry in [7] is “inactive”.

Consider `Nc1nc(SCc2ccccn2)c2ncn(C3CCCC3)c2n1`, for which the Potency in assay [1] was above 11.4 µM; in assay [5], above 46 µM; in assay [6], above 9.22 µM. For the same compound, the activity change, negative = inhibition is -14.6% in assay [2] and 9.85% in assay [3]. The activity, negative = inhibition in [4] is 4.58%. Besides, the Potency entry in [7] is “inactive”.

On to `COc1c2c(c3c(c1CCC(=O)O)OC(C)(C)C=C3)OC(C)(C)C=C2`, for which the Potency in [1] is above 11.4 µM; in assay [5] it was above 46 µM; in assay [6], above 9.22 µM. Also, the activity change, negative = inhibition in assay [2] was -1.7%; in assay [3], 13.1%. In assay [4], the activity, negative = inhibition is -3.06%. The Potency entry in [7] and in [8] was “inactive” each time.

As for `CCC(=O)[C@@H](c1ccccc1)c1ccccn1`, the Potency in [1] is above 11.4 µM; in assay [5], above 46 µM; in assay [6], above 9.22 µM. In addition, the activity change, negative = inhibition is 10.3% in [2] and -5.51% in assay [3]. For the same compound, the activity, negative = inhibition in assay [4] is 0.735%. Besides, the Potency entry in assay [7] and in assay [8] was “inactive” each time.

For the compound `O=C(O)[C@@H](O)[C@@H](O)[C@H](O)C(=O)CO`, the Potency is above 11.4 µM in assay [1], above 46 µM in [5] and above 9.22 µM in assay [6]. The activity change, negative = inhibition was -1.75% in assay [2] and -10.1% in [3]. In addition, the activity, negative = inhibition was 9.54% in assay [4], 6.93% in assay [13] (parasite line A) and 7.4% in assay [13] (parasite line B). The Potency entry in assay [7], in [8], in [14], in [15] and in assay [16] was “inactive” in each case. In addition, in assay [12], the call was inactive.
